# An excerpt weighted towards active compounds, which were near 19% of everything screened.
# DT40 TDP1 CPT: growth inhibition of DT40 Tdp1-/-;hTDP1 cells with camptothecin (screen for TDP1 inhibitors); chicken DT40 Tdp1-/-;hTDP1 cells + 20 nM CPT, ATP luminescence, 48 h; Potency, µM (titrated, usually from 46.2 µM), inactives show top-dose activity change, negative = growth inhibition, usual class: inhibitors; hit rate 12% among 420,000; further: potency means the concentration at half of the fitted maximal effect; nearly all actives have a fitted effect of over 55% in size
#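 Cell growth measured by CellTiter-Glo luminescence after a minimum 48 h, 37 C compound exposure with 20 nM CPT in Tdp1-knockout DT40 cells stably expressing hTDP1, seeded 400/well; qHTS titration format.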
# HT1080NT lethal: kills 2HG-producing HT-1080-NT fibrosarcoma cells. HT-1080-NT fibrosarcoma viability, CellTiter-Glo ATP luminescence, 48 h. Potency, µM (series often up to 46.1 µM), for the others: top-dose activity, negative = less viability, hits mostly cytotoxic. hit rate 1.6% among 360,000. AID 686970;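 further: NT is the 2HG producing partner of a matched IDH1 knockdown line; potency means the concentration at half of the fitted maximal effect; 0% = DMSO-treated cells and -100% = media-only wells without cells; nearly all actives have a fitted effect of over 55% in size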
#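 HT-1080-NT fibrosarcoma cells (2HG-overproducing), 750 cells/well in RPMI with 5% FBS, dosed after 2 h and incubated 48 h at 37C. CellTiter-Glo luminescence normalized to DMSO and no-cell wells; concentration-response curves fitted and classed.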
# TDP1 cell noCPT: qHTS for Inhibitors of human tyrosyl-DNA phosphodiesterase 1 (TDP1): qHTS in cells in absence of CPT; DT40 Tdp1-/- hTDP1 cells, no CPT, ATP luminescence, 48 h; Potency, µM (series often up to 46.2 µM), for inactives: at the highest dose activity change, negative = growth inhibition, usual class: inhibitors; hit rate 15% among 420,000; further: potency means the concentration at half of the fitted maximal effect; nearly all actives have a fitted effect of over 55% in size
#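 A cellular qHTS used chicken DT40 cells lacking endogenous Tdp1 but carrying stably transfected human TDP1. Compounds were applied without camptothecin, and cell growth kinetics were judged by ATP-dependent luminescence after ≥48 hr.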
# HT1080 IDH1KD tx: HT-1080 IDH1 knockdown cell toxicity (counter line); Potency, µM (doses to about 46.1 µM), for inactives: top-dose activity, negative = toxicity, actives largely listed as cytotoxic; AID 686971; hit rate 2% among 360,000; HT-1080 IDH1 knockdown viability, ATP luminescence, 48 h;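 further: potency means the concentration at half of the fitted maximal effect; 0% = DMSO wells and -100% = cell-free medium wells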
#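 In this qHTS, HT-1080 cells depleted of IDH1 are exposed for 48 h at 37 °C to compound titrations. Toxicity is scored from CellTiter-Glo luminescence, with DMSO as full viability and medium alone as none.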
# IL-1B inflam inh: inhibitors of inflammasome signaling (IL-1 beta secretion) | THP-1 LPS/ATP IL-1B secretion, AlphaLISA, 16 h; hits give low values | activity change, % at 57.5 µM | hit rate 4.7% among 360,000 | AID 743279; in the data active means activity change below about -50%; inconclusive means mostly about -30% to -49%
#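 Secreted IL-1B measured by AlphaLISA bead assay after 16 h compound exposure of THP-1 cells; compounds (final up to 57.5 uM) added 1 h before LPS (250 ng/mL) and ATP (1.25 mM) stimulation; lower signal means less secretion.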
# * = called active by the depositor; ? = inconclusive; . = no result given; [ ] = remark or other dose. Unless noted, the call rests on the fitted dose curve; in most records, active means well fitted curve in the direction sought with a large enough effect; inconclusive means small, poorly fitted or top-dose-only effect, or another doubt; inactive means no such curve, though single readings can be large; an effect the other way counts as inactive or inconclusive. Unless noted, on the % scale 0 is the no-effect control and ±100 the full control effect.
SMILES,DT40 TDP1 CPT,HT1080NT lethal,TDP1 cell noCPT,HT1080 IDH1KD tx,IL-1B inflam inh
CCOc1ccc(N(C(=O)c2ccc(C)cc2)S(=O)(=O)c2ccc3c(c2)n(C)c(=O)n3C)cc1,-15.1%,.,?,.,.
CCOc1ccc2c(c1)ncn2Cc1ccccc1,-3.6%,1.6%,-25.9%,-8.0%,3.3
Cc1ccc(CSCCNS(=O)(=O)c2ccccc2)cc1,-23.1%,-5.2%,29.1µM*,-3.1%,0.0
COc1ccc(S(=O)(=O)Nc2cccc(-c3ccc4nncn4n3)c2)cc1,3.66µM*,16.4µM*,2.59µM*,10.3µM*,27.2
COc1ccccc1S(=O)(=O)N(C)C[C@H]1Oc2cc(C#CCC3CCCC3)ccc2S(=O)(=O)N([C@H](C)CO)C[C@H]1C,13µM*,-29.4%,8.2µM*,-29.5%,-9.1
Cn1c(-c2c(N)n(CCc3ccccc3)c3nc4ccccc4nc23)nc2ccccc21,25.9µM*,-0.7%[9.24 µM],20.6µM*,?,-8.1
Cc1c(Cc2ccccc2)sc(NC(=O)/C=C/c2cccc3ccccc23)c1C(N)=O,3.66µM*,13µM*,3.26µM*,32.6µM*,10.3
COc1ccc(/C=N/Nc2nc(Nc3ccccc3)nc(N3CCCCC3)n2)cc1OC,?,-15.3%,20.6µM*,-13.1%,-16.5
COc1ccc(-c2nnc(SCc3ccc(C(=O)O)cc3)n2C)cc1OC,1.0%,-4.3%,0.0%,0.4%,30.7
CCC1NC(=O)c2cc3ccccc3cc2-n2c1nc1cc(OC)c(OC)cc1c2=O (stereo not given),?,6.0%,?,0.5%,-11.4
Cc1cc(C)cc(NS(=O)(=O)c2ccc(NC(=O)c3ccccc3C(=O)O)cc2)c1,2.3%,1.7%,-0.1%,5.4%,0.0
O=C(CN(Cc1ccco1)C(=O)Cn1nnc(-c2cccs2)n1)NCC1CCCO1 (stereo not given),-9.4%,-4.2%,2.4%,-7.8%,-2.7
COc1ccccc1C(=O)NC(=O)Nc1ccc(-c2cc(C(F)(F)F)nn2-c2ccccc2)cc1,5.8µM*,.,4.61µM*,.,.
O=C(CN(C(=O)c1csnn1)c1cccc2ccccc12)NC1CCCC1,8.4%,-1.8%,4.5%,-1.2%,3.3
Cc1c(C(=O)OCC2CCCO2)[nH]c2c1C(=O)CC(c1ccco1)C2 (stereo not given),3.66µM*,?,3.66µM*,2.91µM*,-22.4
CC(=O)Nc1ccc(S(=O)(=O)NCCC(=O)N2CCC(Cc3ccccc3)CC2)cc1,?,-4.0%,?,-10.3%,-11.9
COC(=O)c1cc(CNC(=O)c2ccccc2F)cc(NC(=O)c2ccccc2OC)c1,-16.6%[9.04 µM],.,23.1µM*,.,.
CCOC(=O)c1c(NC(=O)C2CCCCC2)sc2c1CCN(CC)C2,?,-0.6%,?,-21.1%,?
COc1cccc(-c2nc(NCc3ccccc3)c3ccccc3n2)c1O,?,?,?,?,9.9
CSc1ccc(S(=O)(=O)NCc2ccccc2Cl)cc1,-28.7%,10.6%,?,-1.8%,31.1
O=c1[nH]c(CN2CCN(c3ccccc3O)CC2)nc2scc(-c3ccccc3Cl)c12,?,-27.9%,?,?,-52.1*
Cc1ccc(NS(=O)(=O)c2ccc(NC(=O)c3ccc(-c4ccccc4)cc3)cc2)c(C)c1,23.1µM*,?,23.1µM*,?,20.1
O=C(O)c1ccc(-n2c(/C=C/c3cccc([N+](=O)[O-])c3)nc3ccccc3c2=O)cc1,4.3%,10.1%,?,-3.1%,-9.1
O=S(=O)(NCC[C@@H]1CC[C@H](NS(=O)(=O)c2cccc(F)c2)[C@@H](CO)O1)c1cccc(F)c1,-19.9%,-17.1%,?,-15.3%,-4.3
CS(=O)(=O)N(CC(=O)N1CCCCCC1)c1cccc(F)c1,6.6%,0.7%,6.9%,0.7%,3.8
SMILES,DT40 TDP1 CPT,HT1080NT lethal,TDP1 cell noCPT,HT1080 IDH1KD tx,IL-1B inflam inh
COc1ccc(-c2cc(C)no2)cc1S(=O)(=O)NCCCN1CCCCCC1,-11.7%,-9.3%,-2.9%,-2.2%,-51.5*
O=C(c1ccccc1-n1cccn1)N1CCc2c([nH]c3ccccc23)C1c1ccccn1 (stereo not given),10.3µM*,-27.7%,10.3µM*,-5.2%,-10.5
O=C(c1ccc(CS(=O)Cc2ccc(Cl)cc2)o1)N1CCN(c2ccccn2)CC1 (stereo not given),?,-0.9%,?,-10.4%,-62.0*
COc1ccc(/C=C2\SC(=S)N(CC(=O)NC3C=CS(=O)(=O)C3)C2=O)cc1 (stereo not given),6.51µM*,-0.4%,3.66µM*,-0.4%,-22.2
CCOc1ccc(C2c3c(-c4cc(C)ccc4O)n[nH]c3C(=O)N2Cc2cccnc2)cc1OCC (stereo not given),0.8%,.,-18.5%,.,.
O=C(Nc1ccc2nc(SCC(=O)N3CCCC3)sc2c1)c1ccc(F)cc1,-3.9%,.,-18.9%,.,.
COc1ccc(Cl)cc1C(=O)Nc1cccc(-c2ccc3nncn3n2)c1,?,4.5%,-19.1%,13.2%,-63.7*
C[C@@H]1CN([C@H](C)CO)C(=O)Cc2cc(NC(=O)Nc3ccccc3)ccc2O[C@@H]1CN(C)C(=O)Nc1ccc2c(c1)OCO2,0.7%,1.2%,-4.3%,-2.5%,-21.0
CCOC(=O)c1c(S(=O)(=O)NCCc2ccc(OC)c(OC)c2)c(C)n(C)c1C,-12.8%,10.2%,8.6%,6.5%,-22.7
CN(C)S(=O)(=O)c1ccc(Cl)c(NC(=O)CSc2nc3ccccc3c(=O)n2CCCN2CCOCC2)c1,?,0.9%,25.9µM*,3.5%,-5.0
CCN(CC)S(=O)(=O)c1cccc(C(=O)Nc2ccccc2C(=O)Nc2ccc(OC)cc2)c1,10.3µM*,.,10.3µM*,.,.
CCOC(=O)c1cc(OC(C)=O)c2ccc(OC)c(OC)c2c1,?,?,23.1µM*,12.0%,19.3
CC(=O)c1cccc(-c2ccc3c(c2)C(C)(Cc2ccc(S(C)(=O)=O)cc2)C(=O)N3)c1 (stereo not given),?,1.1%,-25.3%,5.3%,-5.6
COc1ccc(NC(=O)C2(C)CCN2CCOc2ccccc2)cc1OC (stereo not given),?,16.3%,?,5.6%,-23.6
CC(C)c1cc(CN2C(C)COCC2C)cc(C(C)C)c1O (stereo not given),20.6µM*,0.9%,?,0.2%,-18.2
Cc1nn(C)c(C(=O)N/N=C/c2ccc(-c3ccccc3)cc2)c1Cl,-23.3%,-3.3%,-13.7%,-3.1%,4.7
Cc1ccc(S(=O)(=O)NNC(=O)C(O)(c2ccccc2C)c2ccccc2C)cc1,-12.4%,-2.8%,?,-1.8%,4.3

# High-throughput results as filed in PubChem BioAssay.
